PubChem BioAssay (NCATS)
Inconclusive results are not listed. Calls of active or inactive are those of the source. Unless noted, the call rests on the fitted dose curve; in most records, active means well fitted curve in the direction sought with a large enough effect; inconclusive means small, poorly fitted or top-dose-only effect, or another doubt; inactive means no such curve, though single readings can be large; an effect the other way counts as inactive or inconclusive.

Assays:
[1] = Cell Viability - LYMP2-011 (AID 969);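 further: 0% = DMSO only and full inhibition = 92 µM tetraoctylammonium bromide; nearly all actives have a fitted effect of over 60% in size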
In short: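 Acute toxicity is scored as a concentration-dependent drop in intracellular ATP of a human lymphoblastoid line after 24 hr treatment. Values are AC50s modeled with the Hill equation.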

[2] = Cell Viability - LYMP2-013 (AID 970);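 further: 0% = DMSO only and full inhibition = tetraoctylammonium bromide control; nearly all actives have a fitted effect of over 55% in size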
In short: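 Acute toxicity was measured in human lymphoblastoid cells (2500/well) exposed to compound titrations for 24 hr, with ATP luminescence (CellTiter-Glo) as read-out and AC50 fitted by Hill equation.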

[3] = Cell Viability - LYMP2-015 (AID 971);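 further: 0% = DMSO only and full effect = 92 µM tetraoctylammonium bromide; nearly all actives have a fitted effect of over 55% in size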
In short: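 Acute toxicity was scored as a concentration-dependent drop in intracellular ATP in lymphoblastoid cells after 24 hr compound exposure in complete medium. Detection used CellTiter-Glo luciferase luminescence.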

[4] = Cell Viability - LYMP2-017 (AID 972);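 further: cells exposed to compound for 24 hours at 37 °C; on the % scale 0 is the no-effect control and ±100 the full control effect; nearly all actives have a fitted effect of over 55% in size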
In short: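 Steps: plate 2500 lymphoblastoid cells per well; incubate 5 hr at 37 C; add compound across a concentration series and incubate 24 hr at 37 C; add CellTiter-Glo and read luminescence after 30 min at room temperature; fit Hill curves for AC50.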

[5] = Cell Viability - LYMP2-019 (AID 973);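 further: 0% = DMSO alone and full effect = 92 µM tetraoctylammonium bromide; nearly all actives have a fitted effect of over 55% in size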
In short: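 Cells plated at 2500/well and allowed 5 hr at 37 C before compound addition. After 24 hr incubation, CellTiter-Glo reagent was added, plates sat 30 min at room temperature, and luminescence was recorded.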

[6] = Cell Viability - LYMP2-021 (AID 974)
In short: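 Concentration-response cytotoxicity in a human lymphoblastoid line: 24 hr treatment at 37 C in complete culture medium, tetraoctylammonium bromide as positive control, luminescent ATP quantitation as viability measure.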

[7] = Cell Viability - LYMP2-023 (AID 975)
In short: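 Concentration-dependent drop in intracellular ATP measures acute cytotoxicity in a human lymphoblastoid line treated for 24 hours in complete culture medium. AC50 values are taken from Hill-equation fits of qHTS data.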

[8] = Cell Viability - LYMP2-025 (AID 976);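 further: plate controls were DMSO only for no effect and tetraoctylammonium bromide control for full effect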
In short: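 In qHTS format, LYMP2-025 lymphoblastoid cells in complete culture medium received compound for 24 hr; ATP-based CellTiter-Glo signal gave viability, with AC50 derived by Hill equation.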

[9] = Cell Viability - LYMP2-002 (AID 977);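 further: plate controls were DMSO only for no effect and 92 µM tetraoctylammonium bromide for full effect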
In short: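 Luminescent ATP readout (CellTiter-Glo, 30 min room temperature) after 24 h compound exposure at 37 C of a human lymphoblastoid line, 2500 cells/well. AC50 values derived by standard Hill fitting of qHTS concentration-response data.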

[10] = Cell Viability - LYMP2-006 (AID 978); further: on the % scale 0 is the no-effect control and ±100 the full control effect; nearly all actives have a fitted effect of over 60% in size
In short: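 Concentration-dependent loss of intracellular ATP in a human lymphoblastoid line after 24 hr treatment at 37 C was measured by CellTiter-Glo luminescence, with AC50 values obtained from standard Hill-equation modelling.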

[11] = Cell Viability - LYMP2-007 (AID 979);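 further: cells exposed to compound for 24 h before reading; 0% = DMSO only and the negative end = 92 µM tetraoctylammonium bromide; nearly all actives have a fitted effect of over 60% in size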
In short: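 Acute toxicity is scored as a concentration-dependent fall in intracellular ATP in human lymphoblastoid cells treated 24 hr at 37 C, measured by luciferase luminescence; Hill-equation modelling yields AC50.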

[12] = Cell Viability - LYMP2-008 (AID 980); further: on the % scale 0 is the no-effect control and ±100 the full control effect; nearly all actives have a fitted effect of over 60% in size
In short: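 Acute cytotoxicity is scored as concentration-dependent loss of cellular ATP in a human lymphoblastoid line after 24 hr treatment at 37 C. ATP is quantified by luciferase luminescence.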

[13] = Cell Viability - LYMP2-010 (AID 981)
In short: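 Acute toxicity is scored as a concentration-dependent loss of cellular ATP in human lymphoblastoid cells after 24 hr compound exposure in complete medium. Tetraoctylammonium bromide is the positive control.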

[14] = Cell Viability - LYMP2-012 (AID 982)
[15] = Cell Viability - LYMP2-014 (AID 983);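 further: plate controls were DMSO only for no effect and 92 µM tetraoctylammonium bromide for full effect; nearly all actives have a fitted effect of over 50% in size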
In short: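 Decrease in intracellular ATP after 24 hr treatment at 37 C, measured by luciferase luminescence, indicated cytotoxicity. Concentration-response data were fitted with the standard Hill equation to give AC50.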

[16] = Cell Viability - LYMP2-016 (AID 984)
In short: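 Acute toxicity in a Coriell human lymphoblastoid line is scored as loss of intracellular ATP over 24 h of treatment in complete medium. CellTiter-Glo signal is fitted across concentrations with the Hill equation to give AC50.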

[17] = Cell Viability - LYMP2-018 (AID 985);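 further: compound exposure lasted 24 hr at 37 °C; plate controls were DMSO only for no effect and tetraoctylammonium bromide at 92 µM for full effect; nearly all actives have a fitted effect of over 50% in size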
In short: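 Acute cytotoxicity is scored as a concentration-dependent drop in intracellular ATP after 24 hr exposure of the lymphoblastoid line in complete culture medium, measured by luciferase luminescence. Potency is expressed as AC50 from Hill modelling.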

[18] = Cell Viability - LYMP2-020 (AID 986)
In short: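 Acute cytotoxicity in a human lymphoblastoid line is scored as a concentration-dependent fall in cellular ATP after 24 hr at 37 C in complete medium. The positive control is tetraoctylammonium bromide, and potency is given as Hill-fit AC50.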

[19] = Cell Viability - LYMP2-022 (AID 987)
In short: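 Acute toxicity in a human lymphoblastoid line is scored as decreased intracellular ATP after 24 hr compound treatment at 37 C. ATP is measured by CellTiter-Glo luminescence; curves are fitted with the Hill equation to give AC50.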

[20] = Cell Viability - LYMP2-024 (AID 988)
In short: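 Acute toxicity is measured as concentration-dependent loss of intracellular ATP in a human lymphoblastoid line treated 24 hours at 37 C. Luciferase luminescence quantifies ATP; AC50 values come from standard Hill-equation modelling.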

[21] = Cell Viability - LYMP2-026 (AID 989); further: on the % scale 0 is the no-effect control and ±100 the full control effect; nearly all actives have a fitted effect of over 50% in size
In short: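 Concentration-dependent loss of intracellular ATP in human lymphoblastoid cells after 24 hr at 37 C, quantified by luciferase luminescence. AC50 derived from standard Hill equation.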

[22] = Cell Viability - LYMP1-002 - Assay at 24 hr (AID 993); further: on the % scale 0 is the no-effect control and ±100 the full control effect
In short: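 qHTS, LYMP1-002 lymphoblastoid, 24 h cpd, 37 C, CellTiter-Glo ATP luminescence; AC50 via Hill eq.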

[23] = Cell Viability - LYMP1-002 - Assay at 40 hr (AID 994)
In short: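 Viability in the human lymphoblastoid line was measured as intracellular ATP via CellTiter-Glo after 40 hr compound exposure. Tetraoctylammonium bromide served as positive control.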

[24] = qHTS Assay for Lipid Storage Modulators (AID 1519; calls by dose curve); conditions: Drosophila S3 cells, BODIPY lipid droplet/cell ratio, laser cytometry, cells loaded with oleic acid
In short: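 Cells seeded at 5,000 per well were treated with compounds over a concentration series and loaded with oleic acid (400 uM, as added). Lipid droplet fluorescence (488 nm excitation, 500-530 nm channel) was read by laser-scanning cytometry and normalized to 20 uM Triacsin C.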

[25] = target: Estrogen receptor (Homo sapiens) (UniProt P03372); experiment: qHTS assay for small molecule agonists of estrogen receptor alpha signaling (AID 588514; calls by dose curve;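 further: 0% = vehicle only and 100% = reference agonist; nearly all actives have a fitted effect of over 70% in size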)
In short: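 Reporter-gene assay. […] controls beta-lactamase in HEK 293 GripTite cells; after 18 hrs with compound, CCF4 substrate is added for 2 hrs and fluorescence is read.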

[26] = target: Androgen receptor (Homo sapiens) (UniProt P10275); experiment: qHTS assay for small molecule antagonists of androgen receptor signaling (AID 588516; active means well fitted curve in the direction sought with a large enough effect in the signal ratio, with a control signal flat, not every such curve was filed as active; the % refers to the signal ratio; further: on the % scale 0 is the no-effect control and ±100 the full control effect)
In short: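 Antagonist-mode qHTS: inhibition of R1881 (10 nM)-driven beta-lactamase expression in GripTite HEK 293 cells is measured after 16 h; values are Hill-derived IC50s normalized between R1881 and DMSO wells.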

[27] = target: Glucocorticoid receptor (Homo sapiens) (UniProt P04150); experiment: qHTS assay for small molecule agonists of glucocorticoid receptor signaling (AID 588532; active means well fitted curve in the direction sought with a large enough effect in the signal ratio, with a control signal flat; the % refers to the signal ratio;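 further: 100% = dexamethasone at 0.1 µM and 0% = DMSO only wells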); conditions: HeLa MMTV-bla, beta-lactamase ratio, agonist, 18 h; stronger effect = higher value; percent of dexamethasone control, DMSO zero
In short: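 Stimulation of a glucocorticoid response element-driven beta-lactamase gene was measured in HeLa cells. Responses were scaled between DMSO basal and 0.1 uM dexamethasone, then fitted for half-maximal stimulation.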

[28] = target: Glucocorticoid receptor (Homo sapiens) (UniProt P04150); experiment: qHTS assay for small molecule antagonists of glucocorticoid receptor signaling (AID 588533; active means well fitted inhibition curve with a large enough effect in the signal ratio, with a control signal flat, not every such curve was filed as active; the % refers to the signal ratio;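 further: cells stimulated with 2 nM dexamethasone as agonist; on the % scale 0 is the no-effect control and ±100 the full control effect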)
In short: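 Antagonist-mode qHTS: compound titrations added to GRE-bla HeLa cells, then dexamethasone 2 nM final; 18 h, 37 C. CCF4 FRET fluorescence normalized to dexamethasone and DMSO; IC50 from Hill fit.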

[29] = qHTS assay for small molecule antagonists of retinoid X receptor alpha signaling (AID 588546; active means well fitted inhibition curve with a large enough effect in the signal ratio, with a control signal flat, not every such curve was filed as active; the % refers to the signal ratio;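 further: cells stimulated with 9-cis-retinoic acid as agonist; on the % scale 0 is the no-effect control and ±100 the full control effect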); conditions: HEK293T RXRa-UAS-bla, beta-lactamase ratio, antagonist mode; measured here: W530 green channel, cytotoxicity proxy
In short: (§1)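 Beta-lactamase reporter inhibition, read as CCF4 fluorescence ratio (ex 405, em 460/530 nm) after 2 h at RT. HEK293T UAS-bla cells, 2500/well, were stimulated with 9-cis-RA at 500 or 100 nM final alongside test compound for 18 h at 37 C.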

[30] = target: Retinoic acid receptor RXR-alpha (Homo sapiens) (UniProt P19793); experiment: as above; conditions: HEK293T RXRa-UAS-bla, beta-lactamase ratio, antagonist mode
In short: as §1

[31] = qHTS assay for small molecule disruptors of the mitochondrial membrane potential - 1 hr assay (AID 651754; calls by dose curve; further: on the % scale 0 is the no-effect control and ±100 the full control effect; nearly all actives have a fitted effect of over 35% in size)
In short: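 Steps: seed HepG2 cells and let attach overnight; pin-transfer compound or vehicle; incubate 1 hr at 37C; add Mito-MPS dye for 30 min; read two-channel fluorescence for monomer and aggregate forms.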

[32] = qHTS assay for small molecule disruptors of the mitochondrial membrane potential - 5 hr assay (AID 651755; calls by dose curve; further: on the % scale 0 is the no-effect control and ±100 the full control effect; nearly all actives have a fitted effect of over 40% in size)
In short: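 HepG2 cells, attached overnight at 37C, were exposed to compound or DMSO for 5 hr at 37C, 5% CO2. Mito-MPS dye was then added for 30 min, and fluorescence read at 490/535 nm (monomers) and 540/590 nm (aggregates).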

[33] = target: Tumor necrosis factor (Homo sapiens) (UniProt P01375); experiment: qHTS assay to identify small molecules that stimulate Tumor Necrosis Factor-alpha (TNF-alpha) secretion (AID 651757; active means well fitted curve in the direction sought with a large enough effect in the signal ratio; the % refers to the signal ratio; further: 0% is about no effect)
In short: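 Secreted TNF-alpha from compound-treated THP-1 cells (17 hrs, 37 C) was quantified with a homogeneous time-resolved fluorescence antibody assay.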

[34] = qHTS assay to identify small molecules that stimulate interleukin-8 (IL-8) secretion (AID 651758; active means well fitted activation curve with a large enough effect in the signal ratio; the % refers to the signal ratio; further: 0% is about no effect)
In short: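 THP-1, 2000 cells/well; cpd 16 h, 37 C; add cryptate + XL665 anti-IL-8 Abs; RT 1-3 h; TR-FRET read.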

[35] = qHTS assay for environmental chemicals that activate the Aryl hydrocarbon Receptor (AhR) signaling pathway (AID 651777); conditions: 1A2-DRE human hepatoma cells, luciferase, 24 h; stronger effect = higher value; further: % of control where 0% means no effect; nearly all actives have a fitted effect of over 15% in size
In short: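 Following a 24 hr incubation with test chemicals at 37 C and 5% CO2, 1A2-DRE human hepatoma cells received One-Glo reagent; after 30 min at room temperature, luciferase output reflected CYP1A2 induction via AhR.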

[36] = target: Peroxisome proliferator-activated receptor alpha (Homo sapiens) (UniProt Q07869); experiment: qHTS assay for small molecule agonists of the peroxisome proliferator-activated receptor alpha (PPARalpha) signaling pathway (AID 651778); conditions: PathHunter PPARalpha complementation, chemiluminescence, 6 h; stronger effect = higher value; further: % of control where 0% means no effect
In short: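 Cells plated at 2,000/well and held overnight at 37 C, 5% CO2, then compound added by pin tool for 6 hr; after PathHunter detection reagent and 60 min at room temperature, chemiluminescence from enzyme complementation was read.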

[37] = qHTS assay for small molecule agonists of the antioxidant response element (ARE) signaling pathway measured by Nrf2-dependant transcriptional activity (AID 720636; active means well fitted curve in the direction sought with a large enough effect in the repeat runs; an effect the other way counts as inactive or inconclusive;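 further: HepG2 cells with an ARE-driven luciferase reporter; % of control where 0% means no effect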)
In short: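 ONE-Glo luminescence, read 30 min after reagent addition at room temperature, reflected ARE reporter activity in HepG2 cells that had been incubated with compound for 16 hr at 37 C in 1% dialyzed FBS.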

[38] = qHTS assay for small molecule antagonists of the retinoid-related orphan receptor gamma (ROR-gamma) signaling pathway - cell viability counter screen (AID 720652; active means well fitted curve in the direction sought with a large enough effect in the repeat runs; an effect the other way counts as inactive or inconclusive)
In short: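 Cytotoxicity is quantified via intracellular ATP (CellTiter-Glo luminescence) in doxycycline-induced CHO ROR response element-luciferase reporter cells treated with compound for 16 hr at 37 C, 5% CO2.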

[39] = qHTS assay for small molecule agonists of the antioxidant response element (ARE) signaling pathway measured by Nrf2-dependant transcriptional activity - cell viability counter screen (AID 720653; active means well fitted curve in the direction sought with a large enough effect in the repeat runs; an effect the other way counts as inactive or inconclusive; further: on the % scale 0 is the no-effect control and ±100 the full control effect); conditions: ARE-bla HepG2 viability, CellTiter-Glo ATP luminescence, 16 h; stronger effect = lower value
In short: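 ARE-bla HepG2 cells (2,000/well) rested 5 hrs at 37C/5% CO2, then exposed to compounds in DMSO for 16 hrs. Viability was read in the same wells as intracellular ATP by luminescence, 30 min at room temperature after reagent addition.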

[40] = qHTS assay for cell viability of HEK293 cells (AID 743288); conditions: ATP luminescence (CellTiter-Glo), 18 h, stronger effect = lower value; further: on the % scale 0 is the no-effect control and ±100 the full control effect; nearly all actives have a fitted effect of over 50% in size
In short: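 The Tox21 protocol used parental HEK293 cells treated for 18 h at 37 C with compounds delivered by pintool; ATP-coupled luminescence after 30 min at room temperature gave viability.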

[41] = qHTS assay for cell viability of the p53RE-bla HCT-116 cell line (AID 743292)
In short: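 After plating at 4,000 cells per well and a 5 h rest at 37 C, HCT-116 cells carrying p53RE-bla received test chemicals in DMSO. Sixteen hours later at 37 C, CellTiter-Glo was added and luminescence recorded following 30 min at room temperature.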

[42] = target: Nuclear receptor subfamily 1 group I member 2 (Rattus norvegicus) (UniProt Q9R1A7); experiment: qHTS assay for small molecule activators of the rat pregnane X receptor (rPXR) signaling pathway (AID 651751; call rule not given here; further: 0% is about no effect); conditions: rPXR reporter cells, luciferase (One-Glo), 24 h
Nuclear receptor subfamily 1 group I member 2 (Rattus norvegicus), sequence (Q9R1A7 whole entry, looked up): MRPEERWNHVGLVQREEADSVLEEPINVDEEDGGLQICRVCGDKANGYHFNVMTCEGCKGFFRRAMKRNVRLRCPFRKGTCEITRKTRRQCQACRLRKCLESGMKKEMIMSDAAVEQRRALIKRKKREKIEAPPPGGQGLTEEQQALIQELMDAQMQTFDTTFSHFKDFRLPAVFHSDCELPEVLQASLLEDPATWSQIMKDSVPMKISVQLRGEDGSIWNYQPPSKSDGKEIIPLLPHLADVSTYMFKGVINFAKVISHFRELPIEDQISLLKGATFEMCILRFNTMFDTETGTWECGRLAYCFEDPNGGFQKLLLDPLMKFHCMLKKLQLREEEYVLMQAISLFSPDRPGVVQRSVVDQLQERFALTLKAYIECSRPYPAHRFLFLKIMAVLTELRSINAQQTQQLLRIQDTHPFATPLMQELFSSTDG

Glucocorticoid receptor (Homo sapiens), sequence (P04150 whole entry, looked up): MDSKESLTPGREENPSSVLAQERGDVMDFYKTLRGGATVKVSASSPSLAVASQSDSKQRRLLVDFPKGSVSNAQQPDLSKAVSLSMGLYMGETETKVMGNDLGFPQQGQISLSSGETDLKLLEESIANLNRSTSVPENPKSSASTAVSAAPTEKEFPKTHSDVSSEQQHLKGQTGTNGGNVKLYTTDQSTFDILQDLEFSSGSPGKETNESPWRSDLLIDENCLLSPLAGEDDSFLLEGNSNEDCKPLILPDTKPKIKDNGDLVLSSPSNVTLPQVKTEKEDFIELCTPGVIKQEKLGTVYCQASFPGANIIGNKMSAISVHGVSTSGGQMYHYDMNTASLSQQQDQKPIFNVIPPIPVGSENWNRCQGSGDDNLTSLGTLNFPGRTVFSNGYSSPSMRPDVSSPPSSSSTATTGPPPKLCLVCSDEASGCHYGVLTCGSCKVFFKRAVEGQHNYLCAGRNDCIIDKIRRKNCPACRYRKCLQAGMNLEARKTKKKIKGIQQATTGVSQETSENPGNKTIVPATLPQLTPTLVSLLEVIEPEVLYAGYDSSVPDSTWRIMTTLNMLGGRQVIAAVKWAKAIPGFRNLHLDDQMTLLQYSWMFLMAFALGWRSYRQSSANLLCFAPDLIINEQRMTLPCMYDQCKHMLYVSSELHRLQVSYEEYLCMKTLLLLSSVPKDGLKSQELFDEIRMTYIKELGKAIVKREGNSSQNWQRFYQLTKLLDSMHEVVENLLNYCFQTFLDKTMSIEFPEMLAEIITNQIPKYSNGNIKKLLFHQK
Androgen receptor (Homo sapiens), sequence (P10275 whole entry, looked up): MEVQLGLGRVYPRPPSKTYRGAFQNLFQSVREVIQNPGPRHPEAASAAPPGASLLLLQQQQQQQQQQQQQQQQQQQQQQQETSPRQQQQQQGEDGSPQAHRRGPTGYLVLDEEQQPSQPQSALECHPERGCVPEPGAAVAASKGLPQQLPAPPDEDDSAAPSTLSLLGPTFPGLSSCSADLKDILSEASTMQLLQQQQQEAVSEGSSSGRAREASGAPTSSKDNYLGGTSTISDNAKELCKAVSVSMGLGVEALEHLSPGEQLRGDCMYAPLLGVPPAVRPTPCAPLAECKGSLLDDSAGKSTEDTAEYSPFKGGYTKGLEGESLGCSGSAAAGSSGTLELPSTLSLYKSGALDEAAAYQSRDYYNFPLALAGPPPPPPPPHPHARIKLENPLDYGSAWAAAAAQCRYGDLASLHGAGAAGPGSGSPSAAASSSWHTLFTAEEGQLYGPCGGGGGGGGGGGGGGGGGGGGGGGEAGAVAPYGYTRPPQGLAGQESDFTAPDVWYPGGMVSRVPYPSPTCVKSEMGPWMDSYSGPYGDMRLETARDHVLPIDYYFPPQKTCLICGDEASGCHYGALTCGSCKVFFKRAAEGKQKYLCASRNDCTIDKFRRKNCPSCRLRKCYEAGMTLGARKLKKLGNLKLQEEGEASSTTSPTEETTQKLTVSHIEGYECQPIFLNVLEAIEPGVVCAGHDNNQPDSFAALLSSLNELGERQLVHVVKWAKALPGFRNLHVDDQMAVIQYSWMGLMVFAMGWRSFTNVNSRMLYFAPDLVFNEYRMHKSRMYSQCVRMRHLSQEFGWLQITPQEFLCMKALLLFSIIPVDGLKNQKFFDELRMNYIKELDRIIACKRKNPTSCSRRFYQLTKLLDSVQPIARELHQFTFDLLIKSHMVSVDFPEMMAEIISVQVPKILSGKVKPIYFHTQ
Tumor necrosis factor (Homo sapiens), sequence (P01375 whole entry, looked up): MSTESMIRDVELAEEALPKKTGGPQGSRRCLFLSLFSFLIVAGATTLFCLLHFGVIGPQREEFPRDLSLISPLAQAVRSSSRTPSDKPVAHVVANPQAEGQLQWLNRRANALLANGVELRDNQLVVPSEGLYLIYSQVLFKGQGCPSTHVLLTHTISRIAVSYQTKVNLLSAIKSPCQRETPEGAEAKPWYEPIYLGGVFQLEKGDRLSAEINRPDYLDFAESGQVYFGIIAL
Estrogen receptor (Homo sapiens), sequence (P03372 whole entry, looked up): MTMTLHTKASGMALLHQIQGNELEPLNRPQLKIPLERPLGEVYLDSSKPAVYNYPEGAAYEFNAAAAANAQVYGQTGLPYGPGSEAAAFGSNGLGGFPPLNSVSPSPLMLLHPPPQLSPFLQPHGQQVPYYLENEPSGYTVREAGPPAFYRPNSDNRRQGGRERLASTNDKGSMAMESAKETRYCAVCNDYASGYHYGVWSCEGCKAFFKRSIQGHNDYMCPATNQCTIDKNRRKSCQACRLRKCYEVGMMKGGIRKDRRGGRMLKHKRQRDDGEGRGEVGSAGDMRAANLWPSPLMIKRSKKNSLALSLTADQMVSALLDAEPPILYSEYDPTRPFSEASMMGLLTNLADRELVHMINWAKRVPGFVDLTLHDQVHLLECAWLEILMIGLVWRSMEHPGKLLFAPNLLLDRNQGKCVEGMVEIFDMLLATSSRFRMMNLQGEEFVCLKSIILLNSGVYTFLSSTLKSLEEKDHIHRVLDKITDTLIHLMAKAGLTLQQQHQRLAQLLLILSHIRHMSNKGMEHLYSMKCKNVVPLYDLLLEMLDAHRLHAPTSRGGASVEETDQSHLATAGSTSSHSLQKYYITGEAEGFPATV
Retinoic acid receptor RXR-alpha (Homo sapiens), sequence (P19793 whole entry, looked up): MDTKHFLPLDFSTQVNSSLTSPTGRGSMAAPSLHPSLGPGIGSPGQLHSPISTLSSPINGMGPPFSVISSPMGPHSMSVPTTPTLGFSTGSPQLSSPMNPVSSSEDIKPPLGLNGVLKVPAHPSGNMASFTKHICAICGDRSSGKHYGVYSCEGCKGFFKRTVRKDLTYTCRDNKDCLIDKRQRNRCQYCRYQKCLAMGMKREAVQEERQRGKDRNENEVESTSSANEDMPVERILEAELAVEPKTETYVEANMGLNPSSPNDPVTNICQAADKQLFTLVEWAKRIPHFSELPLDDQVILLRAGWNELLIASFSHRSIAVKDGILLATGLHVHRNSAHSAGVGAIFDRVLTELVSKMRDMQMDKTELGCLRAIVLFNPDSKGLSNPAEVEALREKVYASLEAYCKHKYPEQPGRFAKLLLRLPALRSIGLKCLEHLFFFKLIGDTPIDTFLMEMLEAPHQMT
Peroxisome proliferator-activated receptor alpha (Homo sapiens), sequence (Q07869 whole entry, looked up): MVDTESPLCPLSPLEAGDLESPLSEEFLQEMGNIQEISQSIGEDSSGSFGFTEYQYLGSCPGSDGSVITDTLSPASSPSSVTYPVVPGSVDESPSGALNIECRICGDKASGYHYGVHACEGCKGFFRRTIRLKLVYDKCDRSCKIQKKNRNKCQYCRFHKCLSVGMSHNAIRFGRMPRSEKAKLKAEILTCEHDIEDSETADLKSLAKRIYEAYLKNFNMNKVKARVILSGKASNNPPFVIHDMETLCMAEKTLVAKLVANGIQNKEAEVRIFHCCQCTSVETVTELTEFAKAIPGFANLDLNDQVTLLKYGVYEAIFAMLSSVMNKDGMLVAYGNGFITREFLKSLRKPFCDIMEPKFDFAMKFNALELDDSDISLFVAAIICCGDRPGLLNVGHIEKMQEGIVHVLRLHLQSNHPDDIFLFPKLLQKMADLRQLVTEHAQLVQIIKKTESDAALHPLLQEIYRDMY

CN(C)CCOC(c1ccccc1)c1ccccc1 (tested in a mixture with another compound)
-0.682%: max response ([24]; measured here: cell count channel max response)
3.3%: max response [29]
inactive: outcome [1] | outcome [2] | outcome [3] | outcome [4] | outcome [5] | outcome [6] | outcome [7] | outcome [8] | outcome [9] | outcome [10] | outcome [11] | outcome [12] | outcome [13] | outcome [14] | outcome [15] | outcome [16] | outcome [17] | outcome [18] | outcome [19] | outcome [20] | outcome [21] | outcome [22] | outcome [23] | activity change, negative = inhibition ([24]; at 25.7 µM (top of the series)) -3.15% | outcome [25] | outcome [26] | activation [27] 1.99% | outcome [28] | max response [30] -6.76% | outcome [31] | outcome [32] | outcome [33] | outcome [34] | activation [35] 0.508% | max response [36] 0.237% | outcome [37] | outcome [38] | max response [39] -6.81% | max response [40] 3.64% | outcome [41] | max response [42] -6.62%
-4.36%: max response ([24]; measured here: lipid channel max response)
